Lassa entry: inhibitors of Lassa virus binding or entry into cells; 4.1% of 18,000 active; Potency, µM (top dose mostly 49.2 µM), without a hit: top-dose activity change, negative = inhibition, hits mostly inhibitors; AID 720533; Lassa virus pseudotyped entry inhibition, cell-based qHTS
MARV entry inh: inhibitors of Marburg virus binding or entry into cells | AID 720532 | 6.5% of 18,000 active | Marburg virus pseudotype entry/binding inhibition, cell-based | Potency, µM (series often up to 49.2 µM), for the others: top-dose activity change, negative = inhibition, actives largely listed as inhibitors
* = called active by the depositor; ? = inconclusive; . = no result shown; ! = not confirmed by another sample; [ ] = dose if it differs, or a comment. The list is not random: actives were taken first. Their share in the collection is about 8.6%. The call rests on the fitted dose curve; tested in HEK293 cells. On the % scale 0 is the no-effect control and ±100 the full control effect; potency means the concentration at half of the fitted maximal effect.

SMILES	Lassa entry	MARV entry inh
CN1CCN(C2=Nc3ccccc3Cc3ccccc32)CC1	-5.1%	?
CCOC(=O)C1C(C(=O)OC)=C(CC(C)C)c2ccccc2N1S(=O)(=O)C(F)(F)F (centres undefined)	-4.4%	?
CCOC(=O)C1OC1C(=O)N[C@@H](CC(C)C)C(=O)NCCC(C)C (some centres undefined)	-4.2%	5.01µM*
Cc1cccc(CN2CCN(C3CN(C4CCCC4)S(=O)(=O)C3)CC2)c1 (centres undefined)	10.8%	1.5%
Nc1nc(N)c(N=O)c(OCC2CCCCC2)n1	-4.5%	11.2µM*
COc1ccc2cc1Oc1ccc(cc1)CC1c3cc(c(OC)cc3CCN1C)Oc1c(OC)c(OC)cc3c1C(C2)N(C)CC3 (centres undefined)	11.2µM*	1.58µM*
CC(C)[C@@H](C)/C=C/[C@@H](C)[C@H]1CC[C@H]2/C(=C/C=C3\C[C@@H](O)CC[C@@H]3C)CCC[C@]12C	22.4µM*	12.7%
Cc1ncc2c(c1CNC(=O)c1ccccc1F)CCN(C(=O)c1ccc3c(c1)OCCO3)C2	?	4.8%
CC1=C(C(=O)OC(C)C)[C@@H](c2cccc3nonc23)C([N+](=O)[O-])=C(C)N1	2.2%	-11.7%
COc1c2c(cc3c1OCO3)C13C=CC(OC)CC1N(C2)CC3O (centres undefined)	1.8%	4.6%
c1ccc(CN(CCN(Cc2ccccn2)Cc2ccccn2)Cc2ccccn2)nc1	10µM*	10µM*
OC[C@H]1O[C@@H](O[C@@H]2OC=C[C@H]3[C@H](O)[C@@H]4O[C@]4(CO)[C@@H]23)[C@H](O)[C@@H](O)[C@@H]1O	1.5%	-9.4%
O=C(NCCc1ccccc1)c1cccc(NC(=O)C2CCCC2)c1	13.6%	116.7%
CC1(C)CCC[C@@]2(C)C1CC[C@@](C)(O)[C@@H]2CC[C@@](C)(O)C1CO1 (some centres undefined)	-6.9%	4.8%
CC[C@@H]1CN2CCc3cc(OC)c(OC)cc3[C@H]2C[C@@H]1C[C@@H]1NCCc2cc(O)c(OC)cc21	0.355µM*	?
CCN(CC)CCCN(c1ccccc1)C1Cc2ccccc2C1	8.91µM*	3.55µM*
O=S(=O)(c1cccc2c(Cl)cccc12)N1CCCNCC1	?	8.91µM*
CSc1ccccc1C(=O)NCC1Cc2cccc(-c3ncccc3C)c2O1 (centres undefined)	-6.9%	9.7%
COc1cc(O)c(C(=O)O)c(O)c1	-12.7%	2.5%
O=C(O)CCC(=O)c1ccc(-c2ccccc2)cc1	11.0%[17.8 µM]	0.1µM*!
COc1cc2nc(N3CCN(C(=O)OCc4ccccc4)[C@H](C(=O)NC(C)(C)C)C3)nc(N)c2cc1OC	1.3%	11.2µM*
ClC1=C(Cl)C2(Cl)C3C(Cl)C=CC3C1(Cl)C2(Cl)Cl (centres undefined)	6.7%	-13.6%
COc1ccc(/C=C/c2cc(O)cc(O)c2)cc1	-3.1%	1.4%
CNCCCN1c2ccccc2CCc2ccccc21	?	7.94µM*
CC1CCC2(OC1)OC1CC3C4CC[C@@H]5CC(O)CC[C@@]5(C)C4CC(=O)[C@]3(C)C1C2C (some centres undefined)	6.1%	0.9%
SMILES	Lassa entry	MARV entry inh
CN1c2ccccc2[C@@]2(O)C(=O)[C@@]1(C)[C@@H]1c3ccccc3C[C@H]12	20.4%[8.59 µM]	-27.8%[8.59 µM]
C[C@H]1CC[C@]2(NC1)O[C@H]1C[C@H]3[C@@H]4CC[C@H]5C[C@@H](O[C@@H]6O[C@H](CO)[C@H](O[C@@H]7O[C@H](CO)[C@@H](O)[C@H](O[C@@H]8OC[C@@H](O)[C@H](O)[C@H]8O)[C@H]7O[C@@H]7O[C@H](CO)[C@@H](O)[C@H](O)[C@H]7O)[C@H](O)[C@H]6O)CC[C@]5(C)[C@H]4CC[C@]3(C)[C@H]1[C@@H]2C	14.1µM*	4.47µM*
CCOP(=S)(OCC)SCSc1ccc(Cl)cc1	-5.0%	-13.0%
CCOC(=O)Cc1ccc(-c2ccccc2)cc1	3.1%	0.0%
O=C(Nc1ccc(Br)cc1)c1cc(Br)c(Br)s1	?	-21.2%
OC[C@@H](O)[C@@H](O[C@@H]1O[C@H](CO)[C@H](O)[C@H](O)[C@H]1O)[C@H](O)[C@@H](O)CO	-14.1%	13.4%
C=CCC(C)(O)c1cccc(C(F)(F)F)c1 (centres undefined)	-10.2%	3.3%
COc1cc2c3cc1Oc1c(OC)c(OC)cc4c1[C@@H](Cc1ccc(O)c(c1)Oc1ccc(cc1)C[C@@H]3N(C)CC2)N(C)CC4	11.2µM*	2.82µM*
COc1cc2c(Nc3ccc(Br)cc3F)ncnc2cc1OCC1CCN(C)CC1	22.4µM*	7.08µM*
COc1ccccc1CNc1ccc2c(c1)OC[C@H](CC(C)C)NS2(=O)=O	11.3%	6.2%
NC(=O)c1cccc(Nc2nccc(Nc3cccc(F)c3)n2)c1	32.0%	-59.6%
COC(=O)C1=C(C)NC(C)=C(C(=O)OCCNCc2ccccc2)C1c1cccc([N+](=O)[O-])c1 (centres undefined)	?	11.2µM*
O=C(O)Cc1cccc2ccccc12	8.4%[107 µM]	11.8%[107 µM]
COc1cccc2c1[C@@H]1CN(CCCCn3c(=O)[nH]c4c(sc5ncc(-c6ccccc6)nc54)c3=O)C[C@@H]1CO2	-4.0%	10µM*
CCCCC(=O)OCC(=O)[C@H]1[C@H](C)C[C@H]2[C@@H]3C[C@H](F)C4=CC(=O)C=C[C@]4(C)[C@@]3(F)[C@@H](O)C[C@@]21C	3.0%	-9.3%
O=C(O)[C@@H]1CSCN1	11.3%	10.8%
O=C(c1ccc(F)cc1)C1CCN(CCn2c(=O)[nH]c3ccccc3c2=O)CC1	-5.0%	?
COc1cc(OC)c2c(-c3cccc(-c4ccc(OC)c(F)c4)c3)cc(=O)oc2c1	-19.4%	?
CCC(=O)O[C@H]1CC[C@H]2[C@@H]3CCc4cc(O)ccc4[C@H]3CC[C@]12C	?	-29.9%
CC(C)OC(=O)Nc1cccc(Cl)c1	-15.3%	23.8%
C=C1/C(=C\C=C2/CCC[C@]3(C)[C@@H]([C@H](C)OCCC(C)(C)O)CC[C@@H]23)C[C@@H](O)C[C@@H]1O	?	-15.9%
CO[C@]12C[C@@H](COC(=O)c3cncc(Br)c3)CN(C)[C@@H]1Cc1cn(C)c3cccc2c13	5.2%	-2.9%
CC1(C)OC1COc1c2occc2cc2ccc(=O)oc12 (centres undefined)	10.1%	24.2%
CC(C)[C@H](NC(=O)[C@H](CCC(=O)O)NC(=O)[C@H](Cc1ccccc1)NC(=O)[C@@H](C)NC(=O)[C@@H](N)Cc1ccc(O)cc1)C(=O)N[C@H](C(=O)NCC(N)=O)C(C)C	-3.6%	3.0%
CC1CC2CCC(O2)C(C)C(=O)OC(C)CC2CCC(O2)C(C)C(=O)OC(C)CC2CCC(O2)C(C)C(=O)OC(C)CC2CCC(O2)C(C)C(=O)O1 (centres undefined)	1µM*	5.01µM*
SMILES	Lassa entry	MARV entry inh
CC(C(O)c1ccc(O)cc1)N1CCC(Cc2ccccc2)CC1 (centres undefined)	-18.8%	10µM*
C[C@]12[C@H](O)CC3C(CC[C@@H]4C[C@@H](O)CC[C@]34C)[C@@]1(O)CC[C@@H]2C1=CC(=O)OC1 (some centres undefined)	1.12µM*	?
COc1ccc2c(c1)O[C@H](c1ccc3c(c1)OCO3)[C@@H](OC(=O)Nc1ccc(OC(F)F)cc1)C2=O	-7.9%	-1.9%
COCOCCn1cc(CN2CCS(=O)(=O)N(Cc3ccc(-c4ccc(Cl)nc4)cc3)C(C)C2=O)nn1 (centres undefined)	-12.4%	-4.1%
CNC(=O)c1cncc(C=Cc2c(Cl)cccc2Cl)c1	23.9%	26.4%
Cc1cccc(CNc2nc(-c3ccoc3)nc3ccccc23)c1	1.9%	-16.9%
CCC(=O)OC1(c2ccccc2)CCN(C)CC1	-5.9%[107 µM]	-15.3%[107 µM]

Screens (PubChem BioAssay)
